In the library only some 9% were active in any assay of this set; here they are far more common.
Lamin A splicing: LMNA splicing modulation; 200,000 compounds, 0.01% hits; Potency, µM (doses to about 46.1 µM), inactives show top-dose ratio change, negative = inhibition, usual class: inhibitors; HeLa LMNA splicing GFP/RFP minigene ratio, 48 h; active means well fitted inhibition curve with a large enough effect in the signal ratio, with a control signal flat, not every such curve was filed as active; inconclusive means small, poorly fitted or top-dose-only effect, or effect the other way, or a change in a side signal; the % refers to the signal ratio; further: on the % scale 0 is the no-effect control and ±100 the full control effect
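Read-out is the ratio of GFP to DsRed2 object intensity, acquired by 488 nm laser-scanning cytometry on HeLa lamin A-EGFP minigene reporter cells. Compound incubation 48 hrs at 37 °C in Opti-MEM with 2% FBS; DMSO 0.5% final.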
HttQ103 aggreg: inhibitors of mutant huntingtin aggregate formation in PC12 cells | PC12 HttQ103-GFP aggregates, Acumen cytometry, 40 h | Potency, µM (highest dose often 46.1 µM), without a hit: at the highest dose activity change, negative = inhibition, usual class: inhibitors | 220,000 compounds, 1.1% hits; further: on the % scale 0 is the no-effect control and ±100 the full control effect; nearly all actives have a fitted effect of over 60% in size
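Huntingtin Q103 exon 1–GFP aggregates in induced PC12 cells (100 nM tebufenozide) were quantified by cytometry from lysates, with compounds dosed in titration.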
HPGD inh: inhibitors of human 15-hydroxyprostaglandin dehydrogenase (HPGD); 150,000 compounds, 4.3% hits; P15428; AID 894; purified HPGD, NADH fluorescence kinetic, PGE2 substrate; Potency, µM, without a hit: top-dose activity change, negative = inhibition, most hits filed as inhibitors; active means well fitted inhibition curve with a large enough effect, not every such curve was filed as active; inconclusive means small, poorly fitted or top-dose-only effect, or another doubt; inactive means no such curve, though single readings can be large or run the other way; further: on the % scale 0 is the no-effect control and ±100 the full control effect
Target sequence (P15428 whole entry, looked up): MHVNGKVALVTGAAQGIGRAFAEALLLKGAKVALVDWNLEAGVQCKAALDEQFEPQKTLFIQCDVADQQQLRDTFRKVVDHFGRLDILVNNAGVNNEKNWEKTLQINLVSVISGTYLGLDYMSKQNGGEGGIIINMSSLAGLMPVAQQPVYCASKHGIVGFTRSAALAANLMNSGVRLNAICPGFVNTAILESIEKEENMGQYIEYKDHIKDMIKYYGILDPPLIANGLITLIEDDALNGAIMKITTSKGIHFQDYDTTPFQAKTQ
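NADH formation kinetics: reaction with 30 uM PGE2 and 1 mM NAD+ (final), 20 nM enzyme, Tris-HCl pH 8 with Tween 20, after 15 min compound preincubation at room temperature. Fluorescence change, last versus first of five reads.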
HTT ATP protect: protects HTT-Q103 PC12 cells, measured by ATP | PC12 HTT-Q103 induced, cytoprotection, ATP luminescence, 40 h | Potency, µM (doses to about 56.4 µM), without a hit: cytoprotection (ATP increase), actives largely listed as activators | 230,000 compounds, 0.14% hits; further: % of control where 0% means no effect; nearly all actives have a fitted effect of over 45% in size
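Compounds were screened for protection of PC12 cells against cell death after tebufenozide induction (100 nM final) of mutant Huntingtin exon 1 (Q103) fused to GFP.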
ALDH1A1 inh: blocks purified human ALDH1A1 activity | Potency, µM (highest dose often 75.3 µM), inactives show top-dose activity, negative = inhibition, most hits filed as inhibitors | 220,000 compounds, 7.3% hits | Purified ALDH1A1, NADH fluorescence, propionaldehyde substrate | P00352 | AID 1030; active means well fitted inhibition curve with a large enough effect, not every such curve was filed as active; inconclusive means small, poorly fitted or top-dose-only effect, or another doubt; inactive means no such curve, though single readings can be large or run the other way;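 further: plate controls were no enzyme wells and a reference inhibitor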
Target sequence (P00352 whole entry, looked up): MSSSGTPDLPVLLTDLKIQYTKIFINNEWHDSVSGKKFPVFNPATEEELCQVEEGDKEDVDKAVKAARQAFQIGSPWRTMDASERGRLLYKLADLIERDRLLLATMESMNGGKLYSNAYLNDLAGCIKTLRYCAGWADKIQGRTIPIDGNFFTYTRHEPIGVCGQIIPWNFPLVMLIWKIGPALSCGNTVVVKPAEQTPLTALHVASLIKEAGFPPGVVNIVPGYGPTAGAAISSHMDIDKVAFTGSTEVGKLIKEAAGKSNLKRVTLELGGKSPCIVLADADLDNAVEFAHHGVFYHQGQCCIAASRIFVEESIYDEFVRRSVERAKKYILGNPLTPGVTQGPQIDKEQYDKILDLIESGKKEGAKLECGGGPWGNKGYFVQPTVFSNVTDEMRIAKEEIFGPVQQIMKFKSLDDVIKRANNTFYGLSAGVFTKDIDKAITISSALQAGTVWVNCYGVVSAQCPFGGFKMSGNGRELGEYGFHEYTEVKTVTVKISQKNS
KinaseGlo FLuc: counter-screen: inhibitors of Kinase-Glo firefly luciferase; Potency, µM (series often up to 38.3 µM), for the others: top-dose activity change, negative = inhibition, hits mostly inhibitors; 200,000 compounds, 0.28% hits; Kinase-Glo luciferase, ATP luminescence, 8 min; AID 1379; further: on the % scale 0 is the no-effect control and ±100 the full control effect; nearly all actives have a fitted effect of over 60% in size
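Light output from Kinase-Glo luciferase with luciferin and 10 uM ATP in 50 mM imidazole pH 7.2, KCl, MgCl2, Tween 20, BSA; compound pin-delivered, 8-min ambient incubation, then luminescence read.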
An asterisk follows results filed as active; ? = inconclusive; nt = no result shown; [ ] = remark or other dose. Unless noted, the call rests on the fitted dose curve; in most records, active means well fitted curve in the direction sought with a large enough effect; inconclusive means small, poorly fitted or top-dose-only effect, or another doubt; inactive means no such curve, though single readings can be large; an effect the other way counts as inactive or inconclusive. Potency means the concentration at half of the fitted maximal effect.

SMILES	Lamin A splicing	HttQ103 aggreg	HPGD inh	HTT ATP protect	ALDH1A1 inh	KinaseGlo FLuc
Cc1cccc(NS(=O)(=O)c2ccc(C3CCCCC3)cc2)c1	?	11µM*	4%	-57%	-4%	-1%
N#Cc1c(-c2ccccc2)nc(SCC(=O)NC2CCCCC2)[nH]c1=O	0%[46 µM]	14%	nt	-25%	-16%	3%
Cc1ccc(-n2nc(C(=O)NCCN(C)C)c(=O)n(C)c2=O)cc1	8%[46 µM]	nt	nt	nt	nt	nt
COc1cc(-c2nc(-c3ccc4c(c3)-c3ccccc3S4(=O)=O)c(-c3ccccc3)[nH]2)cc(OC)c1OC	-10%	-23%	-28%	-21%	?	1%
CCOc1ccc(C(=O)N2CCCC2)cc1OC	3%	10%	28µM*	-12%[0.074 µM]	-20%	2%
CC(=O)NC(=S)Nc1ccc([N+](=O)[O-])cc1C	4%[46 µM]	?	nt	11µM*	-15%	1%
COc1ccc(-c2nc(N)n[nH]2)cc1OC	1%	-24%	-12%	-26%[10 µM]	-10%	-6%
NNC(=O)c1cc2c(ccc3ccccc32)o1	nt	15%[9.22 µM]	nt	-25%	?	2%
O=C(Cn1ncc(Cl)c(Cl)c1=O)N1CCc2ccccc21	nt	?	nt	-162%	10µM*	-3%
Cc1cccc(C)c1NC(=S)NNc1ncc(C(F)(F)F)cc1Cl	7%	-16%	-5%	0%	?	-3%
C/C(=N\NC(=O)c1ccccc1O)c1ccc(Br)s1	?	-8%	32µM*	-40%[10 µM]	-14%	-28%
O=C(Cn1cc2c(n1)CCCC2)Nc1ccccc1Br	3%	13%	?	-8%	2%	0%
O=C(NC(NNc1ccc([N+](=O)[O-])cc1)(C(F)(F)F)C(F)(F)F)c1ccc(Cl)cc1	-2%	?	16µM*	-37%	?	-3%
CCOc1ccc(C(C)=O)cc1COC(=O)c1cccnc1SC	?	26%	nt	0%[10 µM]	25µM*	2%
CCOc1ccccc1NC(=O)N1CCCC(c2nc3c(nnn3Cc3ccc(C)cc3)c(=O)[nH]2)C1 (stereo not given)	?	-5%	-19%	-3%[10 µM]	?	-6%
CCCOC(=O)c1ccc(NC(=O)/C=C/c2cccs2)cc1	-4%	-6%	?	nt	-15%	0%
O=C(COc1ccccc1)N1CCN(C(=O)c2ccco2)CC1	8%	7%	0%	2%	?	1%
COc1ccccc1OCc1ccc(C(=O)N2CCN3CCCC3C2)cc1 (stereo not given)	7%	13%[9.22 µM]	20µM*	-4%	?	1%
CC(=O)c1nnn(-c2nc(N3CCCC3)nc(N(c3ccccc3)c3ccccc3)n2)c1C	8%	-12%	-14%	1%	12%	3%
O=C(Nc1ccc(C(=O)N2CCCC2)cc1)c1ccccc1F	-3%	-5%	3.2µM*	-37%[10 µM]	-8%	?
Cc1cc(C)nc(NS(=O)(=O)c2ccc(NC(=O)CN3C(=O)C4CC=CCC4C3=O)cc2)n1 (stereo not given)	nt	-6%	nt	-27%	32µM*	1%
CCN(CC)c1ccc(C=Nc2cc(C)cc(C)c2)c(O)c1	-2%	8%	-23%	nt	14µM*	-1%
Cc1cc2cc(CNC(=O)Nc3cccc(Cl)c3)ccc2n1C	-13%	-14%	-13%	3%[10 µM]	22µM*	-7%
COc1ccc(Nc2nc(N3CCCCC3)c3ccccc3n2)cc1	?	18µM*	?	-82%	13µM*	-8%
Cc1cccc2c1NC(=O)C21N2CCCC2C(C(=O)c2ccc3ccccc3c2)C12C(=O)Nc1ccccc12 (stereo not given)	nt	-11%[9.22 µM]	nt	-18%[10 µM]	nt	nt
SMILES	Lamin A splicing	HttQ103 aggreg	HPGD inh	HTT ATP protect	ALDH1A1 inh	KinaseGlo FLuc
CCOc1ccc(NC(=O)C/C(N)=N/O)cc1	0%	-5%	-10%	-1%	0%	1%
Cc1cc(C)nc(-n2cc(C(=O)c3cc(F)ccc3O)cn2)n1	-12%	-18%	-13%	6%[10 µM]	10µM*	2%
CCn1c2ccccc2c2nnc(N3CCN(c4ccc(F)cc4)CC3)nc21	-5%[46 µM]	nt	nt	nt	nt	nt
Cc1ccc(NC(=S)/C(=C(\[O-])c2ccc(C)c([N+](=O)[O-])c2)[n+]2ccccc2)cc1C	16%	-23%	-14%	-14%	?	1%
Cc1cc(-c2ccccc2)c(C#N)c(SCC(N)=O)n1	10%	-22%	-13%	-13%[10 µM]	13µM*	-6%
O=C1C(=O)N(CNc2cccnc2)c2ccccc21	-3%	9%	16µM*	6%[10 µM]	-1%	-1%
CCOC(=O)C1=C(OCc2ccc(Cl)cc2)C2C=C(C)C=CC2N=C1 (stereo not given)	2%	0%	-6%	16%[10 µM]	2%	-5%
Cc1ccc(N2C(=O)CC(Cc3cc(C)cc(C)c3)C2=O)cc1 (stereo not given)	0%[46 µM]	17%	nt	7%	-3%	1%
CN(c1ccc(OCC(=O)N2CCCCC2)cc1)S(=O)(=O)c1cccs1	?	-27%	14µM*	0%	-6%	-3%
Cc1ccnc(NC(=O)c2cc([N+](=O)[O-])cc([N+](=O)[O-])c2)c1	25%[9.22 µM]	21%	nt	-18%	7%	3%
Cc1ccc(CNS(=O)(=O)c2ccc(C(C)(C)C)cc2)n1C	8%	?	-11%	10%	8.9µM*	0%
COc1ccc(OCC(=O)N/N=C/C2CC=CCC2)cc1 (stereo not given)	-8%[46 µM]	3%	nt	-8%	4%	-2%
CCn1nnnc1SCC(=O)Nc1ccc(OCc2ccccc2)cc1	-7%	?	-9%	-17%[10 µM]	?	-3%
COc1ccc(OCCSc2nc(N)cc(=O)[nH]2)cc1	nt	43%[9.22 µM]	nt	14%[10 µM]	1%	-1%
c1ccc(OCc2nnc3sc(-c4cccs4)nn23)cc1	-2%	-17%	8.9µM*	-9%[10 µM]	3.5µM*	2%
O=C(Nc1nc2ccc(S(=O)(=O)N3CCCC3)cc2s1)C1CCCCC1	?	-12%	20µM*	-64%[10 µM]	8.9µM*	-5%
CCSc1nnc(NC(=O)CSc2nc3c(c(=O)n2CC)SC(C)C3)s1 (stereo not given)	0%	13µM*	-9%	-24%	-7%	2%
C/C(=N\NC(=O)c1ccc(Cn2cc([N+](=O)[O-])cn2)o1)c1cccc(NC(=O)C(C)C)c1	-4%	-14%	-5%	nt	-4%	-1%
Fc1ccc(-c2ccnc(=S)[nH]2)cc1	-12%	12%	18µM*	19%[10 µM]	?	4%
COCCCNC(=O)Cc1ccccc1OC	4%	0%	-12%	-7%	10%	2%

Compound activity deposited in PubChem by National Center for Advancing Translational Sciences (NCATS).
